# Among all 53,000 sequences or so, about 3,700 (7%) were called active. The full list was thinned out, with actives kept by preference. Values without a mark were called inactive.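 Rule for the calls: active = gene knockdowns whose robust z-score for IL-1 alpha signal is at least 2 or at most -2, so actives lie on both sides; inactive = the rest.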
# Experiment: Components of the Cytosolic LPS Sensing Pathway: Gene Identification via Genome-wide siRNA Screen;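 note: robust z of the log signal after scaling to non-targeting control siRNA wells of the plate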
# Conditions: RAW264.7 macrophages, IL-1a HTRF, actives lie on both sides, screened at 100 nM (by protocol), cells primed 5 h with Pam3CSK4 first
# Method in brief: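 Cells (RAW264.7, 1×10^4 per well) were transfected with siRNA at 100 nM and cultured 48h at 37 degrees C. Pam3CSK4 was added for 5 hours; LipidA transfection followed for 24 hour. IL-1a was then measured by HTRF.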
row,Sequence,z-score
1,GCUUCGAUACCUUCAAACCTT against Stom,-3.7 (active)
2,GGCAAUUUUCAGAGAAGUUTT against Fosb,-2.08 (active)
3,GGGCUGACCAGUUUGAGUATT against Polr2h,-2.7 (active)
4,CCCUAAGAGAGCCUAAAACTT against Serpina3c,-1.12
5,GGCAACAGUGAAAGAUGAATT against Acnat2,0.0608
6,GCCACAGAGCUAGACUGUCTT against Wdr86,0.241
7,GCUCAAGGACUUACGCAACTT against Zfp668,-1.61
8,GGACUACAUAAGGAAGGUUTT against Ccdc130,1.64
9,CGAGAUGUACCUUGAUACUTT against Idh3a,1.44
10,CCGAAGCAUUUUCCCAUCUTT against Slc22a20,-0.293
11,GGCAAUAACAUUGCCUCGGTT against Igf1r,0.632
12,AAUCUUGAGAGAUUUCUCCTT against Scd2,-0.047
13,GGGAUAUCAAAGCAAAAAUTT against Rab8a,-0.578
14,GGAGCUAGUAUGUUCAACATT against Ubqln1,-0.942
15,GCUUCUUGAAAGUACAUUGTT against Nae1,0.386
16,GGGUUUGACAGAGAGAAGATT against Atp5g2,-0.581
17,GCAUUAUGGAAAGUUGGAGTT against Gabra4,0.915
18,CCCACUGUGAAGAGAGGCATT against Xlr3c,-1.41
19,AAGGUGCAGAGUUACACGUTT against H2-T10,1.17
20,CCAGCUUUUACCUAAUACCTT against Ggt1,0.0683
21,GGUAGAAUUGUGAUCUCAGTT against Bco2,-0.411
22,GAUGUACGAUCUGGUGGUGTT against Exosc6,2.73 (active)
23,GGAGCAGCUGAGAGAAAAATT against Ccdc144b,-0.413

row,Sequence,z-score
1,GCCAUUCACGACCCACUACTT against Olfr1095,-0.102
2,GGCAAAGCAACAAUAUCUATT against Cct7,-0.809
3,GGACAGGUACUUUUCCCUGTT against Gnpda2,-1.19
4,GGGACUGGAAUUGACAUCCTT against Trpm4,-1.38
5,GGAAUUAACAGAGAAGAAATT against Rgs13,-0.848
6,GGAGAUGCCAGAGGUCAAATT against Gzmk,2.08 (active)
7,GCGGAAUUUGGUUUCUAUUTT against Etv2,-0.432
8,GGAAUGUGUUGAAAUAUGATT against P4ha3,0.0288
9,CCCACAAGUUUCAUCUGACTT against Aknaos,-0.164
10,CGUUCUUGAGAGUCGAUCATT against Smoc2,-0.19
11,GGAAACAAAGUCAAUGUGGTT against Cnn1,-0.522
12,GGAGAACUCCAGGUUGGCATT against Eaf1,-2.03 (active)
13,GGAGAAGAAUUCUUACAGGTT against Fbxo16,0.468
14,GGCAACUAAGGCUAAGAAGTT against H1f4,-1.89
15,GGAACAACUGAAAAUGAAGTT against Ppp1r21,-1.21
16,GGCAUGCUUGGCUUAUUUGTT against Kcnk4,0.0317
17,GGCGAAAAGACCAGUUAUGTT against Man2c1,2.31 (active)
18,GCCUUUAAUCAACCCAAGATT against Scd1,-0.728
19,GGGACACUGUGUCCCUUCUTT against Tmem189,-0.0937
20,GCUUUUGAUCCACAGAUUUTT against Prss33,0.372
21,GCUGACCAUUUUGAUGCCCTT against Adi1,-0.0381
22,GGGCCUGUAAUGGUGUACATT against B230317F23Rik,2.56 (active)
23,GGGUUCAAAACUAUGGAUATT against Stk26,0.575

row,Sequence,z-score
1,GGGAAUUUCGGCUGUUUUATT against Cts8,1.85
2,GCCAGUGUUAUCCAGGACUTT against Cggbp1,1.35
3,CCACAUGCCAAAAUAAUACTT against Oxr1,-0.771
4,GCUGAAGUAGGGUUUAUUATT against Gdap10,0.786
5,GCCAAAAGUCGAGCACCUCTT against Lrrc8d,0.43
6,GGCUUUUCAGACCAAGCUUTT against 3830406C13Rik,0.322
7,GCAACGAGUGUGUUUUCUGTT against Spink10,2.25 (active)
8,GGACUGCUUUUUUUACUCATT against Mta2,-2.07 (active)
9,CCAUAUGUGAUUUGUCUUGTT against Cacnb2,-0.706
10,GCCUGUGUAUUCUCGCUAUTT against Mon1a,0.345
11,GGUGAUUCACAUAACAGGCTT against Npas3,2.05 (active)
12,GGGCUGAGGAGAAAAUGCATT against Meg3,-2.37 (active)
13,GCAAUUUCUGUGUGAAGAATT against Ahcyl1,-0.705
14,GCUGAACGGUCUCAAACAGTT against Cdca3,0.395
15,GCACAGCUACCAUUCACAATT against Nxpe2,-1.97
16,GGACACAAGCCUAUUCCAATT against Rffl,1.59
17,GGACUUCUAGAGAAGAAGCTT against Gpn2,0.0803
18,GGGAAAAGUAUCCUCUGUUTT against Olfr877,-0.968
19,CGUGUUGUACUACGUAUAUTT against Abtb1,-0.172
20,CCAGACAUCGUGCUUUACATT against Chrna3,1.42
21,CCCGAGAACAUCUUGUACGTT against Rps6ka4,2.69 (active)
22,GGUGUUACAUAUGAGGAAUTT against Ociad1,1.61
23,GGUGGAACACAUAUUUUAATT against Tbc1d13,0.837

# — PubChem BioAssay AID1508600 (Functional Genomics Laboratory (NCATS/FGL), 2020)
